# Laboratory results: the supplement of paper PMC9950053
# Counter-ions that a name gives are not always drawn.
# System: Danio rerio larvae (5 dpf)
# Test: combined upward orientation toward moving lines (periods 7-14) minus DMSO control (percentage points); higher = more orientation with moving lines than DMSO larvae
# Settings: 10 µM; exposure time: 3 h pre-incubation + 3 h imaging
# Description: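 Wild-type 5 dpf zebrafish larvae (n=48 per drug, 96-well plates, 28.5 °C) were exposed to Tocris FDA-approved library compounds at 10 µM (0.1% DMSO) for 3 h before and 3 h during imaging. Images were taken every 6 s during visual (moving coloured lines) and acoustic stimuli, and larvae were tracked with the DeepLabCut-based Z-LaP Tracker. Each behavioural measure is the treated-group mean minus the DMSO vehicle control mean (n=844), in percentage points. This mapping covers compounds with 4-character plate codes.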
row,SMILES,combined upward orientation toward moving lines
1,Cc1nc(Nc2ncc(C(=O)Nc3c(C)cccc3Cl)s2)cc(N2CCN(CCO)CC2)n1 [Dasatinib],-11
2,CCCCCOC(=O)Nc1nc(=O)n([C@@H]2O[C@H](C)[C@@H](O)[C@H]2O)cc1F [Capecitabine],-0.314
3,OCCN(CCO)c1nc(N2CCCCC2)c2nc(N(CCO)CCO)nc(N3CCCCC3)c2n1 [Dipyridamole],-2.19
4,O=C(O)CCCc1ccccc1 [Sodium 4-Phenylbutyrate],-3.45
5,CC(C)Nc1cccnc1N1CCN(C(=O)c2cc3cc(NS(C)(=O)=O)ccc3[nH]2)CC1 [Delavirdine mesylate],-7.64
6,CCOc1nc2cccc(C(=O)O)c2n1Cc1ccc(-c2ccccc2-c2nnn[nH]2)cc1 [Candesartan],2.56
7,CC(C)c1nc(CN(C)C(=O)N[C@H](C(=O)N[C@@H](Cc2ccccc2)C[C@H](O)[C@H](Cc2ccccc2)NC(=O)OCc2cncs2)C(C)C)cs1 [Ritonavir],-4.18
8,Cc1ccc(N(CC2=NCCN2)c2cccc(O)c2)cc1 [Phentolamine Mesylate],4.89
9,COc1ccc(C[C@@H](C)NC[C@H](O)c2ccc(O)c(NC=O)c2)cc1 [Arformoterol tartrate],0.636
10,COc1cc2nc(N3CCN(C(=O)c4ccco4)CC3)nc(N)c2cc1OC [Prazosin hydrochloride],-10.6
11,CCCCCCCCc1ccc(CCC(N)(CO)CO)cc1,-8.46
12,Nc1ncn([C@@H]2O[C@H](CO)[C@@H](O)[C@H]2O)c(=O)n1 [5-Azacytidine],2.4
13,CN(C)CCC[C@@]1(c2ccc(F)cc2)OCc2cc(C#N)ccc21 [Escitalopram oxalate],-1.11
14,CC1(C)O[C@@H]2[C@@H](CO[C@@]3(COS(N)(=O)=O)OC(C)(C)O[C@@H]23)O1 [Topiramate],-4.17
15,COc1ccccc1OCCNCC(O)COc1cccc2[nH]c3ccccc3c12 (stereo not given) [Carvedilol],-11.6
16,Nc1ccn([C@@H]2O[C@H](CO)[C@@H](O)C2(F)F)c(=O)n1 [Gemcitabine hydrochloride],5.82
17,C[C@H]1C[C@@H]2[C@H]([C@@H](O)C[C@@]3(C)[C@H]2CC[C@]3(O)C(=O)CO)[C@@]2(C)C=CC(=O)C=C12 [Methylprednisolone],-7.43
18,Cc1nnc(C(C)C)n1C1C[C@H]2CC[C@@H](C1)N2CC[C@H](NC(=O)C1CCC(F)(F)CC1)c1ccccc1 (stereo in doubt) [Maraviroc],-1.2
19,CCOC(=O)[C@H](CCc1ccccc1)N[C@H]1CCc2ccccc2N(CC(=O)O)C1=O [Benazepril hydrochloride],-4.13
20,Nc1nc(Cl)nc2c1ncn2[C@@H]1O[C@H](CO)[C@@H](O)[C@@H]1F [Clofarabine],-4.29

row,SMILES,combined upward orientation toward moving lines
1,Cc1ccc(NC(=O)c2ccc(CN3CCN(C)CC3)cc2)cc1Nc1nccc(-c2cccnc2)n1 [Imatinib mesylate],-1.28
2,CC(C)n1c(/C=C/C(O)CC(O)CC(=O)O)c(-c2ccc(F)cc2)c2ccccc21 (stereo not given) [Fluvastatin sodium],1.58
3,CN1CCC[C@@H]1Cc1c[nH]c2ccc(CCS(=O)(=O)c3ccccc3)cc12 [Eletriptan hydrobromide],-1.33
4,COc1ccc([C@@H]2Sc3ccccc3N(CCN(C)C)C(=O)[C@@H]2OC(C)=O)cc1 [Diltiazem hydrochloride],-1.58
5,CCCCc1nc(Cl)c(CO)n1Cc1ccc(-c2ccccc2-c2nnn[nH]2)cc1 [Losartan potassium],-9.02
6,O=c1[nH]c(=O)n([C@H]2C[C@H](O)[C@@H](CO)O2)cc1C(F)(F)F [Trifluorothymidine],-3.41
7,NC(=O)c1ncn([C@@H]2O[C@H](CO)[C@@H](O)[C@H]2O)n1 [Ribavirin],-1.89
8,Cc1cc(C2CCCCC2)n(O)c(=O)c1 [Ciclopirox],-27.9
9,COc1c(C)c2c(c(O)c1C/C=C(\C)CCC(=O)OCCN1CCOCC1)C(=O)OC2 [Mycophenolate mofetil],4.45
10,CCC(C)(C)C(=O)O[C@H]1C[C@@H](C)C=C2C=C[C@H](C)[C@H](CC[C@@H]3C[C@@H](O)CC(=O)O3)[C@H]21 [Simvastatin],-3.05
11,CCN(CC)CCNC(=O)c1c(C)[nH]c(/C=C2\C(=O)Nc3ccc(F)cc32)c1C [Sunitinib malate],-5.61
12,CCOC(=O)c1ncn2c1CN(C)C(=O)c1cc(F)ccc1-2 [Flumazenil],2.99
13,O=C(Nc1c(Cl)cncc1Cl)c1ccc(OC(F)F)c(OCC2CC2)c1 [Roflumilast],-2.52
14,CC(C)c1ccc2oc3nc(N)c(C(=O)O)cc3c(=O)c2c1 [Amlexanox],-5.36
15,C[C@]12CC[C@@H]3c4ccc(O)cc4C[C@@H](CCCCCCCCC[S+]([O-])CCCC(F)(F)C(F)(F)F)[C@H]3[C@@H]1CC[C@@H]2O (stereo not given in full),0.781
16,Cn1cnc([N+](=O)[O-])c1Sc1ncnc2[nH]cnc12 [Azathioprine],0.321
17,CCCN(CCc1cccs1)[C@H]1CCc2c(O)cccc2C1 [Rotigotine hydrochloride],-7.46
18,CCOC(=O)N1CCC(=C2c3ccc(Cl)cc3CCc3cccnc32)CC1 [Loratidine],-3.52
19,CC(=O)O[C@H]1C(=O)[C@@]2(C)[C@H]([C@H](OC(=O)c3ccccc3)[C@]3(O)C[C@H](OC(=O)[C@H](O)[C@@H](NC(=O)c4ccccc4)c4ccccc4)C(C)=C1C3(C)C)[C@]1(OC(C)=O)CO[C@@H]1C[C@@H]2O [Taxol],-6.91
20,Nc1ncn([C@H]2C[C@H](O)[C@@H](CO)O2)c(=O)n1 [Decitabine],-6.22
